These results are taken from PubChem BioAssay (EPA / NIEHS).

In general, AC50 refers to the midpoint of the concentration-response curve, whichever way the signal moves.

Where “and” joins values, the source holds several entries; their conditions need not be identical. Equal entries are not always repeated. Inconclusive results are not listed. The source holds several records for some structures; these can differ, active in one and inactive in another. Calls of active or inactive are those of the source. Rule for the calls, unless noted: active = hit-call score of the fitted dose curve at least 0.9, where 1 is the maximum; inactive = score below 0.9.

Tested on in the first experiment: not listed separately
Put plainly: CCTE_Shafer_MEA_dev_active_electrodes_number: CCTE's Neural Network Formation Assay for Number of Active Electrodes, Shafer Lab (AID 2284040; active = hit-call score of the fitted dose curve at least 0.9, where 1 is the maximum;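 for AC50: potency for loss of active electrodes versus DMSO so lower counts are hits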). The procedure, abridged:
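Counts electrodes per well firing at least 5 spikes/min, recorded on days 5, 7, 9 and 12 in rat cortical cultures dosed continuously from plating (treatment refreshed DIV 5, 9). Value is the area under the curve over recordings, fitted downward relative to DMSO.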
For the compound `Clc1ccc(C(c2ccccc2Cl)C(Cl)(Cl)Cl)cc1` (stereo not given), the AC50 is 4.03 µM (active).
`ClC1=C(Cl)[C@]2(Cl)[C@@H]3[C@@H](Cl)[C@H]4O[C@H]4[C@@H]3C1(Cl)C2(Cl)Cl`: the AC50 is 23.3 µM (active).
Regarding `C=CC(N)=O`, the call was inactive.
For `CO/C=C(/C(=O)OC)c1ccccc1COc1cccc(C(F)(F)F)n1`, the AC50 is 229 nM (active) and 493 nM (active).
As for `O=S(=O)(O)C(F)(F)C(F)(F)C(F)(F)C(F)(F)F`, the AC50 was 11.4 µM (active) and the compound was classed as inactive.
With `CCOP(=S)(OCC)SCSC(C)(C)C`, the AC50 is 18.2 µM (active) and 16.1 µM (active).
Take `ClC(Cl)=C(c1ccc(Cl)cc1)c1ccc(Cl)cc1`: the AC50 is 4.01 µM (active).

In another experiment the target is Estrogen receptor (Homo sapiens) (UniProt P03372). Put plainly: CCTE_Deisenroth_AIME_384WELL_LUC_Shift: CCTE's 384-well Estrogen Receptor Transactivation Assay with AIME metabolic competence data shift (ERTA luciferase; difference in metabolism positive and negative), Deisenroth Lab (AID 2284041).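 Note: shift is response with S9 minus without S9 so positive means metabolism raised ER signal.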 The procedure, abridged: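 Here, parent compounds undergo 2 h phase I metabolism by PB/BNF-induced rat S9 before 24 h transactivation in VM7Luc4E2 cells; the curve models S9-positive minus S9-negative response over a 10-point series.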
Sequence of Estrogen receptor (Homo sapiens) (P03372 whole entry, looked up): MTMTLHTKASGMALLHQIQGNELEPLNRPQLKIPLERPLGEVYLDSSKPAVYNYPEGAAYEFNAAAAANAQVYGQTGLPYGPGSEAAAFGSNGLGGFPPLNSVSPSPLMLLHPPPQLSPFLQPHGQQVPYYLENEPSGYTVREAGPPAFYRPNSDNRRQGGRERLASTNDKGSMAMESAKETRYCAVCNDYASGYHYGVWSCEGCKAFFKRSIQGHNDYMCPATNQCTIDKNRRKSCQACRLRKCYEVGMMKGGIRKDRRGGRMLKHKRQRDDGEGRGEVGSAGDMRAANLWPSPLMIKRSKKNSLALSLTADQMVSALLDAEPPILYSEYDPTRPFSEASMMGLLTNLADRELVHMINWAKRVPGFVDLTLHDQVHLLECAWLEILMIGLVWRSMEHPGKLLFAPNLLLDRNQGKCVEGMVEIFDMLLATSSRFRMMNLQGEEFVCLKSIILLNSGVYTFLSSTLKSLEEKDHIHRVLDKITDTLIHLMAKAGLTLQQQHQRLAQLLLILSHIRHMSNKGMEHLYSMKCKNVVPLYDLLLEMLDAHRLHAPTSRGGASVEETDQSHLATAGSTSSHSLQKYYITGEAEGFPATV
Consider `Sc1ccccc1`, for which the outcome was inactive.
As for `COS(=O)(=O)OC`, the outcome was inactive.
Same read-out and setting: the result for `CN(C)CCO` reads “inactive”; that for `COc1ccc(O)c(C(C)(C)C)c1`, “inactive”.
In the case of `Nn1cnnc1`, the AC50 is 72.4 µM (active).
Same read-out and setting: for `C[C@]12CCC(=O)C=C1CC[C@@H]1[C@@H]2CC[C@@]2(C)[C@H]1CC[C@]2(C)O` the value was 5.67 µM (active).
With `CCCCCCOC(=O)c1ccccc1C(=O)OCCCCCC`, the outcome was inactive.
The same measure, in the same setting: for `Cc1ccc(O)c(C)c1` the value was “inactive”.

Tested on in another experiment: not listed separately
Put plainly: CCTE_Shafer_MEA_dev_burst_rate: CCTE's Neural Network Formation Assay for Burst Rate, Shafer Lab (AID 2284042).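 For AC50: potency for loss of burst rate below DMSO control.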 The procedure, abridged:
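Developmental network assay measuring how 12-day exposure of rat cortical neuron cultures alters bursting on extracellular MEA recordings. Values are AUC of well-mean burst rate across four recording days, relative to DMSO vehicle.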
In the case of `Clc1ccc(C(c2ccccc2Cl)C(Cl)(Cl)Cl)cc1` (stereo not given), the AC50 is 1.98 µM (active).
The same measure, in the same setting: the result for `ClC1=C(Cl)[C@]2(Cl)[C@@H]3[C@@H]4C[C@@H]([C@H]5O[C@@H]45)[C@@H]3[C@@]1(Cl)C2(Cl)Cl` reads 5.67 µM (active).
Regarding `ClC1=C(Cl)[C@]2(Cl)[C@@H]3[C@@H](Cl)[C@H]4O[C@H]4[C@@H]3C1(Cl)C2(Cl)Cl`, the compound was classed as inactive.
`C=CC(N)=O`: the call was inactive.
Take `CO/C=C(/C(=O)OC)c1ccccc1COc1cccc(C(F)(F)F)n1`: the AC50 is 280 nM (active) and 327 nM (active).
Consider `O=C(O)C(F)(F)C(F)(F)C(F)(F)C(F)(F)C(F)(F)F`, for which the call was inactive.
Turning to `COc1ccc(O)c(C(C)(C)C)c1`, the call was inactive.
Regarding `O=S(=O)(O)C(F)(F)C(F)(F)C(F)(F)C(F)(F)F`, the compound was classed as inactive.
With `CCOP(=S)(OCC)SCSC(C)(C)C`, the AC50 is 23.2 µM (active) and the result was inactive.
For `ClC(Cl)=C(c1ccc(Cl)cc1)c1ccc(Cl)cc1`, the concentration at half-maximal activity (AC50) was 4.06 µM (active).

Tested on in a further experiment: not listed separately
Put plainly: CCTE_Shafer_MEA_dev_bursting_electrodes_number: CCTE's Neural Network Formation Assay for Number of Bursting Electrodes, Shafer Lab (AID 2284043; active = hit-call score of the fitted dose curve at least 0.9, where 1 is the maximum;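 for AC50: potency is for loss of bursting electrodes relative to DMSO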). The procedure, abridged:
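Counted: electrodes with burst rate ≥1 per 2 min in each well. Cells: primary rat cortex, 1.5 x 10^5/well, on 16-electrode MEA wells. Exposure: DIV 0–12, compound renewed DIV 5 and 9. Recording days 5, 7, 9, 12; AUC vs DMSO baseline.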
Turning to `Clc1ccc(C(c2ccccc2Cl)C(Cl)(Cl)Cl)cc1` (stereo not given), the AC50 is 4.01 µM (active).
Still for that read-out and setting: for `ClC1=C(Cl)[C@]2(Cl)[C@@H]3[C@@H]4C[C@@H]([C@H]5O[C@@H]45)[C@@H]3[C@@]1(Cl)C2(Cl)Cl` the value was 10.2 µM (active); for `ClC1=C(Cl)[C@]2(Cl)[C@@H]3[C@@H](Cl)[C@H]4O[C@H]4[C@@H]3C1(Cl)C2(Cl)Cl`, 24.9 µM (active).
For `C=CC(N)=O`, the result was inactive.
For the compound `CO/C=C(/C(=O)OC)c1ccccc1COc1cccc(C(F)(F)F)n1`, the AC50 was 203 nM (active) and 323 nM (active).
Same read-out and setting: the result for `O=S(=O)(O)C(F)(F)C(F)(F)C(F)(F)C(F)(F)F` reads 8.61 µM (active); that for `CCOP(=S)(OCC)SCSC(C)(C)C`, 23.1 µM (active) and 16.5 µM (active).
Regarding `ClC(Cl)=C(c1ccc(Cl)cc1)c1ccc(Cl)cc1`, the AC50 was 5.08 µM (active).
